High-throughput results from PubChem BioAssay.
Only some compounds are listed: those with a hit (about 19% of all), similar ones and a draw of the others.
HT1080NT lethal: kills 2HG-producing HT-1080-NT fibrosarcoma cells. HT-1080-NT fibrosarcoma viability, CellTiter-Glo ATP luminescence, 48 h. Potency, µM (doses to about 46.1 µM), actives largely listed as cytotoxic. hit rate 1.6% among 360,000;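 also: NT is the 2HG producing partner of a matched IDH1 knockdown line; nearly all actives have a fitted effect of over 55% in size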
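Compounds were tested in concentration-response format on HT-1080-NT cells for 48 hours at 37 degrees C. Cell viability came from CellTiter-Glo luminescence; curves were classified by r2, response magnitude and activity.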
HT1080 IDH1KD tx: toxicity to HT-1080 IDH1 knockdown cells (counter line); AID 686971; hit rate 2% among 360,000; HT-1080 IDH1 knockdown viability, ATP luminescence, 48 h; Potency, µM (series often up to 46.1 µM), usual class: cytotoxic
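Viability of IDH1-knockdown HT-1080 fibrosarcoma cells was assessed by CellTiter-Glo after 48 h at 37 °C with titrated compound; concentration-effect curves were classified by fit quality and response size.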
IL1B secr inh: inhibitors of inflammasome signaling (IL-1 beta secretion) | THP-1 LPS/ATP IL-1B secretion, AlphaLISA, 16 h; stronger effect = lower value | activity change, % at 57.5 µM | hit rate 4.7% among 360,000 | AID 743279; in the data active = activity change below about -50%; inconclusive = mostly about -30% to -49%
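Secreted IL-1B measured by AlphaLISA bead assay after 16 h compound exposure of THP-1 cells; compounds (final up to 57.5 uM) added 1 h before LPS (250 ng/mL) and ATP (1.25 mM) stimulation; lower signal means less secretion.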
DT40 TDP1 CPT: growth inhibition of DT40 Tdp1-/-;hTDP1 cells with camptothecin (screen for TDP1 inhibitors); chicken DT40 Tdp1-/-;hTDP1 cells + 20 nM CPT, ATP luminescence, 48 h; AID 686979; hit rate 12% among 420,000; Potency, µM (top dose mostly 46.2 µM), usual class: inhibitors; also: nearly all actives have a fitted effect of over 55% in size
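Chicken DT40 Tdp1-/- cells stably complemented with human TDP1 were seeded at 400 cells/well in medium containing 20 nM camptothecin, exposed to pin-transferred compounds, and grown at 37 °C for at least 48 hr. Viability was read as ATP luminescence.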
DT40 TDP1 no CPT: qHTS for Inhibitors of human tyrosyl-DNA phosphodiesterase 1 (TDP1): qHTS in cells in absence of CPT; Potency, µM (series often up to 46.2 µM), hits mostly inhibitors; hit rate 15% among 420,000; DT40 Tdp1-/- hTDP1 cells, no CPT, ATP luminescence, 48 h; also: nearly all actives have a fitted effect of over 55% in size
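Readout: luminescence from CellTiter-Glo after 30 min in the dark at RT. Cells: DT40 Tdp1-/- with stable hTDP1, 400/well. Exposure: compounds alone, ≥48 hr, 37 °C.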
Large screens that a line does not name were inactive. Unless noted, calls follow the shape of the dose curve; as a rule, active = well fitted curve in the direction sought with a large enough effect; inconclusive = small, poorly fitted or top-dose-only effect, or another doubt; inactive = no such curve, though single readings can be large; an effect the other way counts as inactive or inconclusive.

C=CCN1C(=O)C(CC(=O)Nc2ccc(OC)cc2)SC1=Nc1ccc(S(N)(=O)=O)cc1 (centres undefined)	none
Cc1ccc(S(=O)(=O)N(C)CC(=O)N(CC(C)C)C2CCS(=O)(=O)C2)cc1 (centres undefined)	none
c1ccc(-c2csc(N3CCCCCC3)n2)cc1	DT40 TDP1 no CPT inconclusive
CC(=O)NN(O)C1N(C)C(=O)N(Cc2ccccc2)C1(C)C (centres undefined)	none
COc1cc(OC)c(N(C)C(=O)Nc2cn(CC(C)C)c(=O)c3ccccc23)cc1Cl	DT40 TDP1 CPT 21µM, DT40 TDP1 no CPT 23µM (no result: HT1080NT lethal, HT1080 IDH1KD tx, IL1B secr inh)
N#Cc1ccc(Cl)cc1NC(=O)CN1C(=O)C(=O)N(CCC2=CCCCC2)C1=O	none
COc1ccc(NC(=S)Nc2ccccn2)cc1	DT40 TDP1 CPT inconclusive, DT40 TDP1 no CPT inconclusive
O=C(Nc1cccnc1)c1ccc(Br)s1	HT1080NT lethal inconclusive, HT1080 IDH1KD tx 10µM, DT40 TDP1 CPT inconclusive, DT40 TDP1 no CPT inconclusive
O=C(Nc1cccc(F)c1)N1CCCC2(CCN(S(=O)(=O)c3ccccc3)CC2)C1	DT40 TDP1 no CPT inconclusive (no result: HT1080NT lethal, HT1080 IDH1KD tx, IL1B secr inh)
O=C1C2CCCN2C(=O)N1CCN1CCN(c2cccc(C(F)(F)F)c2)CC1 (centres undefined)	DT40 TDP1 no CPT 8.2µM
COc1ccc2c(c1OC)C(=O)N(c1ccc(C)cc1)C2	none
CCOC(=O)c1ccc(NC(=O)Nc2ccc3snnc3c2)cc1	DT40 TDP1 CPT inconclusive, DT40 TDP1 no CPT 2.9µM (no result: HT1080NT lethal, HT1080 IDH1KD tx, IL1B secr inh)
COc1cccc(-c2nc(NCc3cccnc3)c3ccccc3n2)c1	none (no result: HT1080NT lethal, HT1080 IDH1KD tx, IL1B secr inh)
COc1cc(NC(=O)N2CCC3(CC2)Nc2ccccc2-n2cccc23)cc(OC)c1OC	DT40 TDP1 CPT 20.6µM, DT40 TDP1 no CPT inconclusive (no result: HT1080NT lethal, HT1080 IDH1KD tx, IL1B secr inh)
Cc1cnc(C(=O)N2CCCC(N3CCN(c4cccc(C(F)(F)F)c4)CC3)C2)cn1 (centres undefined)	IL1B secr inh -62, DT40 TDP1 CPT 23µM, DT40 TDP1 no CPT inconclusive
O=C(COc1ccc(Cl)cc1)Nc1cc2c3c(c1)CC(=O)N3CCC2	DT40 TDP1 CPT 21µM, DT40 TDP1 no CPT 21µM
O=C(O)c1cccc(S(=O)(=O)Nc2ccc(Oc3ccccc3)cc2)c1	none
Cn1c(=O)c2c(nc(NCCCO)n2Cc2cccc(Br)c2)n(C)c1=O	DT40 TDP1 CPT inconclusive, DT40 TDP1 no CPT inconclusive
Cc1ncsc1C(=O)N1CCCC(C(=O)c2ccc3ccccc3c2)C1 (centres undefined)	DT40 TDP1 CPT 23µM, DT40 TDP1 no CPT 21µM
CC(C)CN1C(=O)NC(NS(=O)(=O)c2ccc(N)cc2)(C(F)(F)F)C1=O (centres undefined)	none
Cn1c(N/N=C2\CCCc3ccccc32)nc2c1c(=O)n(Cc1ccccc1)c(=O)n2C	DT40 TDP1 CPT 23µM, DT40 TDP1 no CPT inconclusive
Cc1cc(C)cc(NC(=S)Nc2ccccn2)c1	DT40 TDP1 CPT 13µM, DT40 TDP1 no CPT 10µM
COc1nnc(-c2ccc(N3CCCCC3)c(NC(C)=O)c2)c2ccccc12	IL1B secr inh inconclusive, DT40 TDP1 CPT inconclusive, DT40 TDP1 no CPT 18µM
Cc1ccc(NS(=O)(=O)c2cccc(C(=O)NCC(c3ccco3)N3CCCCC3)c2)cc1 (centres undefined)	DT40 TDP1 CPT 25.9µM, DT40 TDP1 no CPT inconclusive
Cc1nonc1C(=O)N/N=C/c1ccncc1	none
COc1ccccc1N1CCN(C2CCCN(C(=O)c3csc(C)n3)C2)CC1 (centres undefined)	DT40 TDP1 no CPT inconclusive
O=C(COC(=O)CC1CC2CCC1C2)Nc1ccc(Cl)c(S(=O)(=O)N2CCOCC2)c1 (centres undefined)	HT1080 IDH1KD tx inconclusive, DT40 TDP1 CPT 16.4µM, DT40 TDP1 no CPT inconclusive
CN(C)CCCNC(=S)N(Cc1cccs1)Cc1cc2cc3c(cc2[nH]c1=O)OCCO3	DT40 TDP1 CPT inconclusive, DT40 TDP1 no CPT inconclusive
Cc1c(C(=O)O)oc2ccc(S(=O)(=O)NCCC3=CCCCC3)cc12	none
COc1ccc(-n2c(C)c3c(C)nnc(C)c3c2C)cc1OC	DT40 TDP1 CPT 16µM, DT40 TDP1 no CPT 15µM
O=C(Nc1ccc(O)cc1)c1ccc(NC(=O)c2cccs2)cc1	HT1080NT lethal 9.2µM, HT1080 IDH1KD tx 23µM, DT40 TDP1 CPT inconclusive, DT40 TDP1 no CPT inconclusive
CC1(C)N=C(N)N=C(N)N1c1cccc(CC(=O)Nc2ccccc2)c1	HT1080NT lethal 9.2µM, HT1080 IDH1KD tx 3.3µM, DT40 TDP1 CPT 9.2µM, DT40 TDP1 no CPT 2.6µM
CC(=O)c1ccc(S(=O)(=O)N2CCN(C(C)=O)CC2)cc1	none
CCc1ccc2[nH]c3nc(SCCN4CCOCC4)nnc3c2c1	DT40 TDP1 CPT inconclusive, DT40 TDP1 no CPT 23.1µM
O=C(CS(=O)(=O)c1ccccc1)Nc1nnc(-c2cccs2)o1	none
CCN(CC)c1nc(C=Cc2ccc(N(C)C)cc2)c2nccnc2n1	DT40 TDP1 CPT 23µM, DT40 TDP1 no CPT 21µM
Cc1cc(C)c(O)c(-c2cc(C(=O)Nc3c(C)n(C)n(-c4ccccc4)c3=O)[nH]n2)c1	DT40 TDP1 CPT inconclusive
O=C(N/N=C/c1c[nH]c2ccccc12)c1cccc([N+](=O)[O-])c1	none
CCn1c(-c2ccccc2F)nc2cc(NC(C)=O)cc(C(=O)NCC3CCOCC3)c21	none (no result: HT1080NT lethal, HT1080 IDH1KD tx, IL1B secr inh)
Clc1ccc(-c2nn3c(-c4ccccc4)nnc3s2)cc1	DT40 TDP1 CPT inconclusive
COC(=O)CCN(C(=O)c1ccc(Cl)c([N+](=O)[O-])c1)c1ccccn1	none
C=CCNc1nc2c(c(=O)n(C)c(=O)n2C)n1Cc1ccc(F)cc1	DT40 TDP1 CPT 2.3µM, DT40 TDP1 no CPT 6.5µM
CCCCN(C)CCCNC(=O)c1ccc2nc(N3CCCCC3)sc2c1	DT40 TDP1 CPT 23.1µM, DT40 TDP1 no CPT inconclusive (no result: HT1080NT lethal, HT1080 IDH1KD tx, IL1B secr inh)
COc1ccc(C(=O)O)cc1S(=O)(=O)Nc1ccccc1C(=O)NCc1ccc2c(c1)OCO2	none
CS(=O)(=O)N1CCC(C(=O)NNC(=O)Nc2ccc(F)c(Cl)c2)CC1	none
CCc1nc2ccc(C(=O)NCCc3ccccn3)cn2c1N(C)Cc1cccs1	DT40 TDP1 CPT inconclusive, DT40 TDP1 no CPT 18.4µM
